# Experimental data taken from the supplement of paper PMC6522484.
# ± gives the standard deviation of the averaged measurements.
# What was measured:
# DLD1 [1] = assay: cell viability (CellTiter-Glo) relative to plate median (fraction of plate median); higher = more viable cells; conditions: 5 µM; treatment time 24 h; reporter: 7TFP
# Procedure, shortened: (§1)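 Colorectal cancer cell lines stably transduced with lentiviral TCF/Wnt firefly luciferase reporters (7TFP or TCF4/Wnt) were seeded in 384-well plates. 24 h later they received library compounds at a final 5 µM for 24 h. Parallel plates were read for firefly luciferase or CellTiterGlo luminescence on a Tecan F500 reader. Each well's signal was normalised to the plate median (webcellHTS2, additive, no log transformation), and the mean of two independent replicates is reported.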
# HCT116 = assay: as above; conditions: 5 µM; treatment time 24 h; reporter: TCF4/Wnt
# Procedure, shortened: as §1
# SW480 [2] = assay: as above; conditions: 5 µM; treatment time 24 h; reporter: 7TFP
# Procedure, shortened: as §1
# DLD1 [3] = assay: TCF/Wnt firefly luciferase reporter signal relative to plate median (fraction of plate median); higher = higher Wnt reporter signal; conditions: 5 µM; treatment time 24 h; reporter: 7TFP
# Procedure, shortened: as §1
# SW480 [4] = assay: as above; conditions: 5 µM; treatment time 24 h; reporter: 7TFP
# Procedure, shortened: as §1
Compound,cell viability (DLD1 [1]),cell viability (HCT116),cell viability (SW480 [2]),TCF/Wnt firefly luciferase reporter signal (DLD1 [3]),TCF/Wnt firefly luciferase reporter signal (SW480 [4])
COc1cc(OC)c2c(OC)c(-c3ccc4c(c3)OCO4)c(=O)oc2c1,1.04,1.08 ± 0.05,1.01 ± 0.061,0.804 ± 0.36,0.867 ± 0.34
CC(=O)N[C@@H](CC(=O)c1ccccc1N)C(=O)O [N-Acetyl-kynurenine],1.09 ± 0.12,1.12 ± 0.11,1.01 ± 0.044,0.859 ± 0.17,1.05 ± 0.078
O=c1c2ccccc2oc2ccccc12,0.986 ± 0.016,0.98 ± 0.043,0.98 ± 0.029,0.985 ± 0.036,0.916 ± 0.03
C=C1C(=O)O[C@H]2[C@H]1CC/C(C)=C/CC[C@@]1(C)O[C@@H]21,0.84 ± 0.12,0.998 ± 0.017,0.886 ± 0.044,0.825 ± 0.096,0.836 ± 0.049
CC(=O)O[C@@H]1CC2C(C)(C)C(=O)CC[C@]2(C)C2CC[C@]3(C)C(=CC(=O)O[C@H]3c3ccoc3)[C@@]21C (stereo not given in full),1.05 ± 0.12,1.06 ± 0.17,1.07 ± 0.092,1.06 ± 0.11,0.949 ± 0.087
COc1cc2cc3c4cc(OC)c(OC)cc4cc[n+]3c(C)c2cc1OC,1 ± 0.067,0.959 ± 0.013,0.9305 ± 0.00071,1.05 ± 0.16,1.01 ± 0.097
COc1c(N2C[C@@H]3CCCN[C@@H]3C2)c(F)cc2c(=O)c(C(=O)O)cn(C3CC3)c12,0.861 ± 0.14,1.02,1.02 ± 0.069,1.1 ± 0.042,1 ± 0.013
CCCn1c(=O)c2[nH]c(C3CCCC3)nc2n(CCC)c1=O,0.998 ± 0.059,1.03 ± 0.047,1.02 ± 0.037,1.04 ± 0.16,0.968 ± 0.073
C[C@@H]1NC(=O)[C@@H](N)CNC(=O)[C@H](C2CCNC(=N)N2)NC(=O)/C(=C/NC(N)=O)NC(=O)[C@H](CNC(=O)CC(N)CCCN)NC1=O.N=C1NCC[C@H]([C@@H]2NC(=O)/C(=C/NC(N)=O)NC(=O)[C@H](CNC(=O)C[C@@H](N)CCCN)NC(=O)[C@H](CO)NC(=O)[C@@H](N)CNC2=O)N1,1.03 ± 0.052,0.993 ± 0.081,0.996 ± 0.076,0.816 ± 0.0071,0.871 ± 0.093
CCOC(=O)CCCCCCCCCCCCC1C=CCC1 (stereo not given),0.9375 ± 0.005,0.949 ± 0.07,0.965 ± 0.05,0.869 ± 0.034,0.873 ± 0.073
COC(=O)[C@@H]1OC(=O)[C@H]2O[C@@]23[C@@]1(C)CCC1[C@@]2(C)CCC(=O)C(C)(C)C2C[C@@H](OC(C)=O)[C@]13C (stereo not given in full),0.995 ± 0.078,1.1 ± 0.085,1.01 ± 0.034,0.994 ± 0.037,0.967 ± 0.038
CCN(CC)Cc1cc(Nc2ccnc3cc(Cl)ccc23)ccc1O,0.908 ± 0.064,0.967 ± 0.016,0.946 ± 0.051,0.952 ± 0.17,0.921 ± 0.25
CN(C)CCOC(=O)C(c1ccccc1)C1(O)CCCC1 (stereo not given),0.986 ± 0.0014,1.07 ± 0.099,1 ± 0.013,1.12 ± 0.12,1.05 ± 0.12
CC(CCc1ccc(O)cc1)NCCc1ccc(O)c(O)c1 (stereo not given),1.01 ± 0.018,1.06 ± 0.18,1 ± 0.037,0.928 ± 0.058,1.02 ± 0.088
FC(F)(F)c1ccccc1-n1ccnc1,1.02 ± 0.04,1.01 ± 0.017,1 ± 0.026,1.03 ± 0.064,0.912 ± 0.14
O=c1cc[nH]c(=S)[nH]1,1.03 ± 0.073,1.04 ± 0.061,0.956 ± 0.076,1.03 ± 0.014,1.02 ± 0.028
COC(=O)c1cc(O)c(=O)c2c(O)c(O)ccc2c1,0.982 ± 0.096,0.8955 ± 0.0021,0.997 ± 0.033,0.785 ± 0.037,0.951 ± 0.11
Cc1cccc(C)c1OCC(C)N (stereo not given),0.988 ± 0.059,0.983 ± 0.12,1.06,1.19 ± 0.078,1.05 ± 0.1
CC(C)(CO)C(O)C(=O)NCCCO (stereo not given),1.05 ± 0.16,1.06 ± 0.028,1.07 ± 0.064,0.992 ± 0.068,0.978 ± 0.074
Clc1ccc(CO/N=C(\Cn2ccnc2)c2ccc(Cl)cc2Cl)c(Cl)c1,0.9865 ± 0.0092,1.03 ± 0.035,0.9675 ± 0.0021,0.905 ± 0.056,0.823 ± 0.0092
N[C@@H](CSCSC[C@H](N)C(=O)O)C(=O)O,0.966 ± 0.013,0.915 ± 0.022,0.9935 ± 0.0092,1.05 ± 0.014,0.934 ± 0.048
"COc1cc(C(N)=O)ccc1O [4-Hydroxy-3-methoxy-benzoic acid amide, Vanillic acid amide]",0.953 ± 0.032,1.125 ± 0.0071,1.06 ± 0.014,1.06 ± 0.086,0.942 ± 0.064
Cc1c(C)c2c(c(C)c1O)CCC(C)(CCCC(C)CCCC(C)CCCC(C)C)O2 (stereo not drawn) [alpha-TOCHOPHEROL],0.963 ± 0.012,0.97 ± 0.085,1.01 ± 0.017,1.07 ± 0.014,1.01 ± 0.16
COc1cc(OC)cc(OC)c1,1.03 ± 0.028,1.02 ± 0.028,1.015 ± 0.0071,1.13 ± 0.028,1.1 ± 0.11
O=c1c(O)cccc2cc(O)c(O)c(O)c12,1.06 ± 0.057,0.914 ± 0.056,1.01 ± 0.037,1.04 ± 0.014,0.944 ± 0.094
C[C@]12C=CC(=O)C=C1CC[C@H]1[C@@H]3C[C@@H](O)[C@](O)(C(=O)CO)[C@@]3(C)C[C@H](O)[C@@]12F,0.999 ± 0.086,1.01 ± 0.047,0.982 ± 0.012,0.951 ± 0.069,0.89 ± 0.15
C[C@]12CC[C@@H]3c4ccc(OS(=O)(=O)O)cc4CC[C@H]3[C@@H]1CCC2=O,1.03 ± 0.035,1.12 ± 0.014,1 ± 0.014,1.24 ± 0.21,1.23 ± 0.028
O=C(O)CCCCCCCCCCCC[C@@H]1C=CCC1,1 ± 0.055,1.03 ± 0.058,0.966 ± 0.1,1.15 ± 0.014,1 ± 0.096
CC1CCc2cc(F)cc3c(=O)c(C(=O)O)cn1c23 (stereo not given),1.05 ± 0.071,1.05 ± 0.15,0.972 ± 0.013,0.953 ± 0.039,1.07 ± 0.014
OC(Cn1cncn1)(Cn1cncn1)c1ccc(F)cc1F,0.889 ± 0.033,0.883 ± 0.069,0.9295 ± 0.0064,1.09 ± 0.028,1.01 ± 0.054
